The structures appear in SMILES notation. “And” between values parts separate entries of the source, which are not always exact repeats. Identical values can stand only once. Where a structure was tested more than once in an assay, its records may differ in their call. The source made the active and inactive calls. The calls were made as follows: active = hit-call score of the fitted dose curve at least 0.9, where 1 is the maximum; inactive = score below 0.9.

Read-out in test [1]: Vascular cell adhesion molecule 1 (VCAM1), VCAM1 (gene 7412)
Kind of test: BSK_4H_VCAM1: BioMAP Diversity Plus: 4H Assay for Vascular cell adhesion molecule 1 (VCAM1) Biomarker Activity (AID 2283033).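 As to outcome: cell-surface VCAM-1 protein measured by ELISA.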 The note with it: primary human endothelial cells (HUVEC); actives raise or lower the signal. The procedure, abridged:
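Primary human umbilical vein endothelial cells were exposed to chemicals for 24 h, after which VCAM-1 was quantified by ELISA. Responses were fitted bidirectionally against DMSO as negative control and activity baseline.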

Read-out in test [2]: Interferon-gamma inducible Protein 10 (IP10), CXCL10 (gene 3627)
Kind of test: BSK_BE3C_IP10: BioMAP Diversity Plus: BE3C Assay for Interferon-gamma inducible Protein 10 (IP10) Biomarker Activity (AID 2283034). The settings on record: primary human bronchial epithelial cells; actives raise or lower the signal. Summed up: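 Human primary bronchial epithelial cells were exposed to chemicals for 24 hours, after which IP-10 levels were measured by ELISA. Data were fitted bidirectionally against DMSO, which served as the negative control and activity baseline.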

Read-out in test [3]: Monokine induced gamma interferon (MIG), CXCL9 (gene 4283)
Kind of test: BSK_BE3C_MIG: BioMAP Diversity Plus: BE3C Assay for Monokine induced gamma interferon (MIG) Biomarker Activity (AID 2283035).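 Also: MIG protein measured by ELISA in BE3C cultures after 24 h of dosing.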 The settings on record: primary human bronchial epithelial cells; actives raise or lower the signal. The procedure, abridged:
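ELISA read-out of MIG in human lung bronchial epithelial primary cultures, 24 h post-dosing. Bidirectional curve fit vs DMSO baseline.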

Read-out in test [4]: Transforming growth factor beta 1 (TGFb1), TGFB1 (gene 7040)
Kind of test: BSK_BE3C_TGFb1: BioMAP Diversity Plus: BE3C Assay for Transforming growth factor beta 1 (TGFb1) Biomarker Activity (AID 2283036). The settings on record: primary human bronchial epithelial cells; actives raise or lower the signal. The procedure, abridged: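 Human primary bronchial epithelial cells (BE3C system) were dosed with chemical and TGF-b1 levels measured by ELISA at 24 h. Activity was fitted bidirectionally relative to DMSO negative control as baseline.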

Read-out in test [5]: Plasminogen activator inhibitor-1 (PAI1), SERPINE1 (gene 5054)
Kind of test: BSK_BE3C_PAI1: BioMAP Diversity Plus: BE3C Assay for Plasminogen activator inhibitor-1 (PAI1) Biomarker Activity (AID 2283037). The note with it: primary human bronchial epithelial cells; actives raise or lower the signal. The procedure, abridged: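 Human primary bronchial epithelial cells were exposed to chemical for 24 h, then PAI-1 was quantified by ELISA. Activity was fitted bidirectionally relative to the DMSO negative control baseline.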

Read-out in test [6]: urokinase plasminogen activator (uPA), PLAU (gene 5328)
Briefly: BSK_BE3C_uPA: BioMAP Diversity Plus: BE3C Assay for urokinase plasminogen activator (uPA) Biomarker Activity (AID 2283038).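 As to outcome: uPA protein level quantified by ELISA in cell cultures; uPA read one day after compound addition.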 The note with it: primary human bronchial epithelial cells; actives raise or lower the signal. Summed up:
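Bronchial epithelial cells (human, primary); chemical 24 h; uPA by ELISA; bidirectional fit vs DMSO. SRB (0.1%, after 10% TCA fixation, 560 nm) in parallel cultures for cytotoxicity.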

Read-out in test [7]: Urokinase-type plasminogen activator receptor (uPAR), PLAUR (gene 5329)
Kind of test: BSK_BE3C_uPAR: BioMAP Diversity Plus: BE3C Assay for Urokinase-type plasminogen activator receptor (uPAR) Biomarker Activity (AID 2283039).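 Also: cells exposed to compound for one day before measurement.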 The settings on record: primary human bronchial epithelial cells; actives raise or lower the signal. Summed up:
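Primary human bronchial epithelial cells were dosed with chemical and harvested 24 h later; uPAR was quantified by ELISA. Activity was fitted bidirectionally against DMSO as negative control and baseline.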

Read-out in test [8]: Interleukin-6 (IL6), IL6 (gene 3569)
Briefly: BSK_CASM3C_IL6: BioMAP Diversity Plus: CASM3C Assay for Interleukin-6 (IL6) Biomarker Activity for (AID 2283040). The note with it: primary human coronary artery smooth muscle cells; actives raise or lower the signal.

Read-out in test [9]: Tissue plasminogen activator (tPA), PLAT (gene 5327)
Briefly: BSK_BE3C_tPA: BioMAP Diversity Plus: BE3C Assay for Tissue plasminogen activator (tPA) Biomarker Activity (AID 2283041).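 As to outcome: tPA level quantified by ELISA one day after compound addition.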 The settings on record: primary human bronchial epithelial cells; actives raise or lower the signal. The procedure, abridged: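 Human primary bronchial epithelial cells were dosed with chemical and tPA biomarker levels measured by ELISA 24 hours later. Activity was fitted bidirectionally against DMSO as negative control and baseline.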

Read-out in test [10]: Interleukin-8 (IL8), CXCL8 (gene 3576)
Briefly: BSK_CASM3C_IL8: BioMAP Diversity Plus: CASM3C Assay for Interleukin-8 (IL8) Biomarker Activity (AID 2283042).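 Also: IL-8 protein level quantified by ELISA.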 The settings on record: primary human coronary artery smooth muscle cells; actives raise or lower the signal.

Read-out in test [11]: Human Leukocyte Antigen - DR isotype (HLADR), HLA-DRA (gene 3122)
Briefly: BSK_CASM3C_HLADR: BioMAP Diversity Plus: CASM3C Assay for Human Leukocyte Antigen - DR isotype (HLADR) Biomarker Activity (AID 2283043).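 Also: cell-surface HLA-DR protein level quantified by ELISA.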 The note with it: primary human coronary artery smooth muscle cells; actives raise or lower the signal.

Read-out in test [12]: Macrophage colony-stimulating factor (MCSF), CSF1 (gene 1435)
Kind of test: BSK_CASM3C_MCSF: BioMAP Diversity Plus: CASM3C Assay for Macrophage colony-stimulating factor (MCSF) Biomarker Activity (AID 2283044).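 Also: M-CSF protein amount quantified by ELISA after 24 h exposure.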 The note with it: primary human coronary artery smooth muscle cells; actives raise or lower the signal.

Read-out in test [13]: Low-density lipoprotein receptor (LDLR), LDLR (gene 3949)
Kind of test: BSK_CASM3C_LDLR: BioMAP Diversity Plus: CASM3C Assay for Low-density lipoprotein receptor (LDLR) Biomarker Activity (AID 2283045).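 Also: LDLR protein level on the cell surface quantified by ELISA.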 The note with it: primary human coronary artery smooth muscle cells; actives raise or lower the signal.

Read-out in test [14]: Monocyte Chemoattractant Protein-1 (MCP1), CCL2 (gene 6347)
Briefly: BSK_CASM3C_MCP1: BioMAP Diversity Plus: CASM3C Assay for Monocyte Chemoattractant Protein-1 (MCP1) Biomarker Activity (AID 2283046).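 Also: MCP-1 level quantified by ELISA 24 h after dosing.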 The settings on record: primary human coronary artery smooth muscle cells; actives raise or lower the signal.

A short description of test [15]: BSK_CASM3C_Proliferation: Cell Proliferation Assessment in the BioMAP Diversity Plus: CASM3C Assay (AID 2283047).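 Also: sulforhodamine B total protein stain as relative cell number at 560 nm; sub-confluent cells exposed 48 h before staining; fitted both ways against DMSO so gain or loss of cell number.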 The settings on record: primary human coronary artery smooth muscle cells.
Read-out in test [16]: Monokine induced gamma interferon (MIG), CXCL9 (gene 4283)
Briefly: BSK_CASM3C_MIG: BioMAP Diversity Plus: CASM3C Assay for Monokine induced gamma interferon (MIG) Biomarker Activity (AID 2283048). The settings on record: primary human coronary artery smooth muscle cells; actives raise or lower the signal.

Read-out in test [17]: serum amyloid A (SAA), SAA1 (gene 6288)
Kind of test: BSK_CASM3C_SAA: BioMAP Diversity Plus: CASM3C Assay for serum amyloid A (SAA) Biomarker Activity (AID 2283049).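 Also: SAA protein level quantified by ELISA.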 The settings on record: primary human coronary artery smooth muscle cells; actives raise or lower the signal.

Test [18] in a line: BSK_CASM3C_SRB: Viability Assessment in the BioMAP Diversity Plus: CASM3C Assay (AID 2283050).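 Also: total protein by SRB staining as cytotoxicity measure in parallel cultures.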 The note with it: primary human coronary artery smooth muscle cells.
Read-out in test [19]: Thrombomodulin, THBD (gene 7056)
Kind of test: BSK_CASM3C_Thrombomodulin: BioMAP Diversity Plus: CASM3C Assay for Thrombomodulin Biomarker Activity (AID 2283051).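 Also: thrombomodulin protein level measured by ELISA 24 h after dosing.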 The settings on record: primary human coronary artery smooth muscle cells; actives raise or lower the signal.

Read-out in test [20]: Tissue Factor, F3 (gene 2152)
Kind of test: BSK_CASM3C_TissueFactor: BioMAP Diversity Plus: CASM3C Assay for Tissue Factor Biomarker Activity (AID 2283052).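 Also: cell surface tissue factor protein level read by ELISA.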 The settings on record: primary human coronary artery smooth muscle cells; actives raise or lower the signal.

The AC50 is the concentration at which the activity in the assay is half-maximal. Take `O=C1OC2(c3ccccc31)c1ccc(O)c(Br)c1Oc1c2ccc(O)c1Br`: the AC50 in [1] was 20 µM (active); in [4], 3.97 µM (active); in test [9] it was 20 µM (active). Further, the result in test [2], in [3], in test [5], in [6], in test [7] and in test [8] was inactive. Further, the outcome in test [10], in [11], in test [12], in test [13], in [14] and in [15] was inactive. In addition, the result in test [16], in test [17], in [18], in [19] and in test [20] was inactive.
`CC1(C)CCC[C@]2(C)[C@H]3CCO[C@]3(C)CC[C@@H]12`: the concentration at half-maximal activity (AC50) in test [1] is 30.4 µM (active); in [5], 36.4 µM (active); in test [6], 26.2 µM (active); in [8], 31.5 µM (active) and 16.6 µM (active); in test [9], 23 µM (active) and 20 µM (active); in test [10] it was 33 µM (active). In addition, the half-maximal activity concentration (AC50) in test [11] was 34.9 µM (active) and 32.9 µM (active); in [12], 20 µM (active); in test [14], 33.4 µM (active) and 33.3 µM (active); in test [15] it was 36.3 µM (active) and 36.8 µM (active); in test [16], 30.4 µM (active) and 31.2 µM (active); in test [17] it was 34.2 µM (active) and 31.3 µM (active). In addition, the AC50 was 34.5 µM (active) and 35.3 µM (active) in [18]; 1.65 µM (active) in test [20]. The outcome in test [1], in test [2], in test [3], in [5], in test [6] and in [7] was inactive. Besides, the outcome in test [10], in test [12], in test [13], in test [19] and in test [20] was inactive.
In the case of `CSCCC=O`, the result in [1], in test [2], in [3], in test [4], in [5] and in test [6] was inactive. The outcome in test [7], in test [8], in [9], in test [10], in test [11] and in [12] was inactive. In addition, the outcome in [13], in [14], in test [15], in test [16], in test [17] and in [18] was inactive. For the same compound, the result in test [19] and in [20] was inactive.
Consider `C=C(C)[C@H]1CC=C(C)C(=O)C1`, for which the result in test [1], in [2], in test [3], in test [4], in [5] and in test [6] was inactive. Further, the result in test [7], in test [8], in test [9], in [10], in [11] and in [12] was inactive. Moreover, the outcome in test [13], in test [14], in test [15], in [16], in test [17] and in test [18] was inactive. Also, the result in test [19] and in [20] was inactive.
Regarding `CC(C)(N=C=O)c1cccc(C(C)(C)N=C=O)c1`, the result in test [1], in [2], in test [3], in test [4], in test [5] and in test [6] was inactive. The result in test [7], in [8], in test [9], in [10], in [11] and in [12] was inactive. Besides, the result in test [13], in test [14], in test [15], in test [16], in test [17] and in test [18] was inactive. Also, the outcome in [19] and in [20] was inactive.

The values above are taken from PubChem BioAssay (EPA / NIEHS).
